PubChem BioAssay AID1159580 (chemical genetic matrix, 2015)
About 2,000 (36%) of roughly 5,500 compounds were called active. Inconclusive results (about 18%) are left out. Rule as the data show it: active = normalized growth mostly below about 0.91 (no sharp cut-off); inconclusive = no clear call, values can overlap the other calls; inactive = mostly above about 0.92. The list shows a part of the results.

Assay: chemical genetic growth profiling, strain panel (AID 1159580);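 also: tested at 20 µM; growth read once vehicle control cultures reached saturation at 30 °C; 1 = growth at the plate median or of vehicle wells; lower values mean less growth of the strain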
Conditions: S. cerevisiae deletion strains, growth OD
[1] = locus YAR019C, strain CDC15, stronger effect = lower value
[2] = locus YBL105C, strain PKC1, stronger effect = lower value
[3] = locus YBR135W, strain CKS1, stronger effect = lower value
[4] = locus YBR136W, strain MEC1, stronger effect = lower value
[5] = locus YBR160W, strain CDC28, stronger effect = lower value
[6] = locus YDL017W, strain CDC7, stronger effect = lower value
[7] = locus YDL028C, strain MPS1, stronger effect = lower value
[8] = locus YDL101C, strain DUN1, stronger effect = lower value
[9] = locus YDL108W, strain KIN28, stronger effect = lower value
[10] = locus YDL132W, strain cdc53, stronger effect = lower value
[11] = locus YDL214C, strain PRR2, stronger effect = lower value
[12] = locus YDR052C, strain DBF4, stronger effect = lower value
[13] = locus YDR054C, strain cdc34, stronger effect = lower value
[14] = locus YDR226W, strain ADK1, stronger effect = lower value
[15] = locus YDR477W, strain SNF1, stronger effect = lower value
[16] = locus YER123W, strain YCK3, stronger effect = lower value
[17] = locus YER133W, strain GLC7, stronger effect = lower value
[18] = locus YFL009W, strain cdc4, stronger effect = lower value
[19] = locus YFL029C, strain CAK1, stronger effect = lower value
[20] = locus YFR003C, strain YPI1, stronger effect = lower value
[21] = locus YFR019W, strain FAB1, stronger effect = lower value
[22] = locus YFR028C, strain CDC14, stronger effect = lower value
[23] = locus YGR040W, strain KSS1, stronger effect = lower value
[24] = locus YGR052W, strain FMP48, stronger effect = lower value
[25] = locus YGR092W, strain DBF2, stronger effect = lower value
[26] = locus YHR030C, strain SLT2, stronger effect = lower value
[27] = locus YHR079C, strain IRE1, stronger effect = lower value
[28] = locus YHR082C, strain KSP1, stronger effect = lower value
[29] = locus YHR205W, strain SCH9, stronger effect = lower value
[30] = locus YIL147C, strain SLN1, stronger effect = lower value
[31] = locus YJL095W, strain BCK1, stronger effect = lower value
[32] = locus YJL128C, strain PBS2, stronger effect = lower value
[33] = locus YJL157C, strain FAR1, stronger effect = lower value
[34] = locus YJR016C, strain ILV3, stronger effect = lower value
[35] = locus YJR066W, strain TOR1 (second series), stronger effect = lower value
[36] = locus YJR066W, strain TOR1, stronger effect = lower value
[37] = locus YKL048C, strain ELM1, stronger effect = lower value
[38] = locus YKL067W, strain YNK1, stronger effect = lower value
[39] = locus YKL101W, strain HSL1, stronger effect = lower value
[40] = locus YKL193C, strain SDS22, stronger effect = lower value
[41] = locus YKL203C, strain TOR2, stronger effect = lower value
[42] = locus YLR113W, strain HOG1, stronger effect = lower value
[43] = locus YLR133W, strain CKI1, stronger effect = lower value
[44] = locus YLR403W, strain SFP1, stronger effect = lower value
[45] = locus YML070W, strain DAK1, stronger effect = lower value
[46] = locus YMR001C, strain CDC5, stronger effect = lower value
[47] = locus YMR205C, strain PFK2 (second series), stronger effect = lower value
[48] = locus YMR277W, strain FCP1, stronger effect = lower value
[49] = locus YNL006W, strain LST8, stronger effect = lower value
[50] = locus YNL020C, strain ARK1, stronger effect = lower value
[51] = locus YNL161W, strain CBK1, stronger effect = lower value
[52] = locus YNL183C, strain NPR1, stronger effect = lower value
[53] = locus YNL207W, strain RIO2, stronger effect = lower value
[54] = locus YNL222W, strain SSU72, stronger effect = lower value
[55] = locus YNL307C, strain MCK1 (second series), stronger effect = lower value
[56] = locus YOL078W, strain AVO1, stronger effect = lower value
[57] = locus YOL136C, strain PFK27, stronger effect = lower value
[58] = locus YOR061W, strain CKA2, stronger effect = lower value
[59] = locus YOR119C, strain RIO1, stronger effect = lower value
[60] = locus YOR231W, strain MKK1, stronger effect = lower value
[61] = locus YOR329C, strain SCD5, stronger effect = lower value
[62] = locus YPL031C, strain PHO85, stronger effect = lower value
[63] = locus YPL153C, strain RAD53, stronger effect = lower value
[64] = locus YPL204W, strain HRR25, stronger effect = lower value
[65] = locus YPL209C, strain IPL1, stronger effect = lower value
[66] = locus YPL256C, strain CLN2, stronger effect = lower value
[67] = locus YPR025C, strain CCL1, stronger effect = lower value
[68] = locus YPR106W, strain ISR1, stronger effect = lower value
[69] = locus YPR111W, strain DBF20, stronger effect = lower value
[70] = strain NNK1, stronger effect = lower value
[71] = strain TSCII, stronger effect = lower value

Measured: normalized growth

O=C1OC(Nc2ccccc2SCc2ccccc2Cl)c2ccccc21 (stereo not drawn)
active: [42] 0.832
inactive: [1] 0.985 | [2] 0.977 | [3] 0.97 | [4] 0.973 | [5] 0.981 | [6] 0.989 | [7] 0.984 | [8] 0.971 | [9] 0.977 | [10] 0.962 | [11] 0.903 | [12] 0.989 | [13] 0.98 | [14] 0.965 | [15] 0.928 | [16] 0.89 | [17] 0.897 | [18] 0.97 | [19] 0.971 | [20] 0.983 | [21] 0.886 | [22] 0.967 | [23] 0.899 | [24] 0.87 | [25] 0.855 | [26] 0.867 | [27] 0.905 | [28] 0.948 | [29] 0.798 | [30] 0.977 | [31] 0.814 | [32] 0.937 | [33] 0.905 | [34] 0.98 | [35] 0.846 | [36] 0.914 | [37] 0.963 | [38] 0.908 | [39] 0.907 | [40] 0.979 | [41] 0.93 | [43] 0.899 | [44] 0.83 | [45] 0.903 | [46] 0.98 | [47] 0.912 | [48] 0.979 | [49] 0.975 | [50] 0.916 | [51] 0.976 | [52] 0.909 | [53] 0.968 | [54] 0.974 | [55] 0.862 | [56] 0.97 | [57] 0.854 | [58] 0.888 | [59] 0.964 | [60] 0.895 | [61] 0.984 | [62] 0.912 | [63] 0.934 | [64] 0.882 | [65] 0.978 | [66] 0.953 | [67] 0.984 | [68] 0.976 | [69] 0.955 | [70] 0.971 | [71] 0.965

CCC1(c2ccccc2)OC(c2cc(Cl)cc(Cl)c2O)Nc2ccccc21 (stereo not drawn)
inactive: [1] 0.96 | [2] 0.964 | [3] 0.965 | [4] 0.968 | [5] 0.964 | [6] 0.965 | [7] 0.966 | [8] 0.986 | [9] 0.968 | [10] 0.963 | [11] 0.705 | [12] 0.976 | [13] 0.954 | [14] 0.97 | [17] 0.734 | [18] 0.962 | [19] 0.967 | [20] 0.958 | [22] 0.963 | [24] 0.651 | [28] 0.689 | [29] 0.639 | [30] 0.964 | [32] 0.93 | [34] 0.962 | [35] 0.633 | [36] 0.572 | [40] 0.971 | [41] 0.751 | [46] 0.971 | [48] 0.968 | [49] 0.969 | [51] 0.962 | [52] 0.646 | [53] 0.96 | [54] 0.956 | [56] 0.967 | [59] 0.753 | [61] 0.962 | [62] 0.685 | [65] 0.954 | [67] 0.96 | [68] 0.954 | [69] 0.957 | [70] 0.963 | [71] 0.966
active: [15] 0.689 | [16] 0.513 | [21] 0.738 | [23] 0.689 | [25] 0.233 | [26] 0.449 | [27] 0.461 | [31] 0.464 | [33] 0.564 | [37] 0.717 | [38] 0.696 | [39] 0.678 | [42] 0.539 | [43] 0.623 | [44] 0.572 | [45] 0.561 | [47] 0.688 | [50] 0.552 | [55] 0.551 | [57] 0.452 | [58] 0.469 | [60] 0.476 | [63] 0.562 | [64] 0.604 | [66] 0.47

O=S(=O)(Nc1cc(-c2cccs2)nn1-c1ccc(I)cc1)c1cccc(F)c1
inactive: [1] 0.957 | [2] 0.966 | [3] 0.966 | [4] 0.97 | [5] 0.956 | [6] 0.97 | [7] 0.948 | [8] 0.983 | [9] 0.958 | [10] 0.966 | [11] 0.926 | [12] 0.983 | [13] 0.986 | [14] 0.961 | [15] 0.926 | [16] 0.929 | [17] 0.951 | [18] 0.971 | [19] 0.953 | [20] 0.979 | [21] 0.974 | [22] 0.983 | [23] 0.931 | [24] 0.966 | [25] 0.876 | [27] 0.922 | [28] 0.968 | [29] 0.863 | [30] 0.967 | [31] 0.903 | [32] 0.91 | [33] 0.956 | [34] 0.969 | [35] 0.952 | [36] 0.906 | [37] 0.947 | [38] 0.912 | [39] 0.931 | [40] 0.971 | [41] 1.03 | [43] 0.935 | [44] 0.944 | [45] 0.936 | [46] 0.966 | [47] 0.945 | [48] 0.968 | [49] 0.964 | [50] 0.946 | [51] 0.974 | [52] 0.986 | [53] 0.968 | [54] 0.956 | [55] 0.911 | [56] 0.966 | [57] 0.925 | [58] 0.951 | [59] 0.961 | [60] 0.935 | [61] 0.968 | [62] 0.928 | [63] 0.943 | [64] 0.928 | [65] 0.975 | [66] 0.87 | [67] 0.966 | [68] 0.964 | [69] 1.01 | [70] 0.965 | [71] 0.965
active: [26] 0.715 | [42] 0.848
